In all, about 1,300 compounds went through this assay and about 330 (25%) were called active. The rule behind the calls is not given here. Not all results are given here. Entries with a potency or affinity are not part of this list.

This experiment is described as follows: MALME3 melanoma cell viability loss, dose response, orthogonal assay for MITF inhibitor project, CellTiter-Glo, cherry-picked (AID 493191). Conditions: CellTiter-Glo luminescence, 24 h; series mostly up to 35 µM. (In general: Cellular ATP, detected with luciferase, serves as a proxy for viable cell number.)
Consider `O=C(Nc1ccccc1F)C(=O)Nc1cccc2ccccc12`, for which the outcome was inactive. For `Cc1ccc2oc(C(Cl)(Cl)Cl)cc(=O)c2c1`, the compound was called inactive. For `O=C(CSc1nnnn1-c1ccc(O)cc1)Nc1cccc(S(=O)(=O)N2CCCC2)c1` the value was “inactive”; for `O=C(CCl)Nc1cccc(S(=O)(=O)NC2=NCCCCC2)c1`, “inactive”.

Take `CC1CCN(c2nc3ccc(C(=O)O)cc3s2)CC1`: the outcome was inactive.

Consider `COc1ccc(C(=O)Nc2nc3ccc(OC)cc3s2)cc1`, for which the result was inactive. Next, `COc1cccc(N2CCN(C(=O)c3ccc(CS(=O)c4ccccc4Cl)o3)CC2)c1` (centres undefined): “inactive”; `O=C(c1ccc(F)cc1)N1CCC(c2ccccc2)C1` (centres undefined): “inactive”.

For `CC(C)c1nnc(NC(=O)CCC2CCCCC2)s1`, the compound was called inactive. Next, `COc1ccc2oc(=O)c(C(=O)Nc3ccccc3C)cc2c1`: “inactive”; `c1ccc(OCc2nn3c(-c4ccccn4)nnc3s2)cc1`: “inactive”.

On to `COc1ccc(-c2c[n+](CC(=O)OC3CC(C)CCC3C(C)C)c3n2CCC3)cc1` (centres undefined), for which the call was inactive.

In the case of `Cc1ccc(-c2c[n+](Cc3ccc(Cl)cc3)c3n2CCC3)cc1`, the call was inactive. Next, `COc1ccc(N/N=C/c2c(C(=O)O)ccc3ccccc23)cc1`: “inactive”; `Cc1ccc(COc2ccc(C)nc2[N+](=O)[O-])cc1`: “inactive”.

As for `CCc1cc(C=NC2CCCCC2)c(O)s1`, the outcome was inactive.

In the case of `O=[N+]([O-])c1cc(Cl)cc(/C=N\Nc2ccccn2)c1O`, the compound was called inactive. Next, `COc1cc2c(c(OC)c1OC)-c1ccc(N(C)CC(OC)OC)c(=O)cc1[C@@H](NC(C)=O)CC2`: “inactive”; `Cc1cc(N2CCOCC2)ccc1/C=C\[N+](=O)[O-]`: “inactive”. Next, `O=C(Nc1ccc(Cl)cc1)C1C2CCCCC21` (centres undefined): “inactive”; `COc1ccc(C(=O)NC(=O)Nc2cc(C)ccn2)cc1`: “inactive”.

Regarding `N/C(=N\OC(=O)c1ccccc1)c1ccccn1`, the outcome was inactive. As to `COCc1cc(C)nc2sc(C(=O)Nc3cccc(OC)c3)c(N)c12`, the call was inactive. Next, `Cc1cccc2sc(N(CCCN(C)C)C(=O)c3nc4ccccc4s3)nc12`: “inactive”. Next, `O=[N+]([O-])c1c(NCCCO)cc(Sc2ccc(Cl)cc2)c2nonc12`: “inactive”. For `CC(=O)OCCCNc1cc(Sc2ccc(Cl)cc2)c2nonc2c1[N+](=O)[O-]` the value was “inactive”; for `CCC(=O)OCCNc1cc(Sc2nc3ccccc3[nH]2)c2nonc2c1[N+](=O)[O-]`, “inactive”; for `O=C(Nc1ccccc1F)c1ccc2c(c1)OCO2`, “inactive”.

For `COc1cccc(-c2nnc3n2N=C(C(C)(C)C)CS3)c1`, the outcome was inactive. For `Cc1ccc(C2=NN(C(=O)CCl)C(c3cccs3)C2)o1` (centres undefined) the value was “inactive”; for `C=C1C(=O)C=C[C@]2(C)C[C@@H]3OC(=O)[C@](C)(O)[C@H]3C[C@@H]12`, “inactive”; for `CNc1oc(/C=C/c2cccc(OC)c2)nc1C#N`, “inactive”. For `CCCN1C(=O)c2ccc(C(=O)Nc3cc(C)ccc3O)cc2C1=O` the value was “inactive”; for `NNC(=O)c1cc2ccccc2cc1O`, “inactive”; for `Cn1c(=O)c([N+](=O)[O-])c(-n2ccnc2)c2ccccc21`, “inactive”. Next, `CCn1c(=O)c(C(=O)NCc2ccccc2Cl)c(O)c2ccccc21`: “inactive”; `COc1cc([N+](=O)[O-])cc(/C=N/NC(=O)c2ccc(NC(=O)c3ccc(C)cc3)cc2)c1O`: “inactive”.

For the compound `CCOc1cc(NC(=O)CCl)c(OCC)cc1NC(=O)CCl`, the outcome was inactive.

With `O=C(O)c1cccc(NC(=S)N/N=C/c2ccccn2)c1`, the call was inactive. Next, `O=C(NC1CCCCC1)C(c1cccnc1)N(C(=O)CCl)c1ccc(F)cc1` (centres undefined): “inactive”. For `COc1cc2c(cc1OC)C(C)N(S(=O)(=O)c1cnc(Cl)c(Cl)c1)CC2` (centres undefined) the value was “inactive”. For `COc1cc(CN2CCC(C(N)=O)CC2)ccc1OCc1ccccc1`, the outcome was inactive. Next, `Cc1cc(C)c(C#N)c(SCc2nnc(-c3ccccc3)o2)n1`: “inactive”; `O=C(NC1CCCCC1)c1cc2cc(Br)ccc2o1`: “inactive”. For `COc1cc2c(c(OC)c1OC)-c1ccc(OC)c(=O)cc1C(NC(C)=O)CC2` (centres undefined) the value was “inactive”; for `O=C(C[n+]1cc(-c2ccc(F)cc2)n2c1CCC2)c1cccs1`, “inactive”. For `Cc1nc(SCC(=O)Nc2ccc(CN3CCCC3)cc2)c2c(C)c(C)sc2n1` the value was “inactive”. For the compound `O=C(CCl)Nc1ccc(Sc2ccc(NC(=O)CCl)cc2)cc1`, the outcome was inactive. Next, `O=C(CCl)Nc1ccc(-c2ccccc2)cc1`: “inactive”; `Cc1ccc2cc(NC(=O)Cc3ccccc3)ccc2n1`: “inactive”; `Cc1cccc(OCC(=O)Nc2cccc(O)c2)c1`: “inactive”. Take `COc1cccc(NC(=O)c2cc3ccccc3cc2OC)c1`: the compound was classed as inactive.

With `COc1ccc(-c2cc(-c3ccc(OC)c(OC)c3)n[nH]2)c(O)c1`, the compound was called inactive. Next, `CCCOC(=O)c1ccc(NC(=O)C2CCCO2)cc1` (centres undefined): “inactive”; `CC1=NC(=O)C(N=Nc2cccc(C(=O)O)c2)N1c1ccccc1` (centres undefined): “inactive”. Next, `Cc1ccc(-c2c[n+](Cc3ccc(Cl)c(Cl)c3)c3n2CCC3)cc1`: “inactive”; `Cc1oc(=O)c(NC(=O)c2ccccc2)cc1C(=O)c1ccccc1`: “inactive”; `Cc1cc(C)c2nc3nc(C)cc(C)c3c(N)c2c1`: “inactive”. On to `Cc1cc(C)c2c(N)c(C(=O)N/N=C/c3ccccc3)sc2n1`, for which the compound was called inactive. For `Cn1nnnc1Sc1ncnc2scc(-c3ccc(F)cc3)c12` the value was “inactive”; for `Cn1nnnc1Sc1ncnc2scc(-c3ccsc3)c12`, “inactive”. For `O=C(O)c1ccc(N/N=C/c2ccc(OC(=O)c3cccc(Cl)c3)cc2)cc1` the value was “inactive”.

Take `COc1ccccc1N1CCN(/N=C/c2cccc(Cl)c2)CC1`: the result was inactive. Turning to `CC(Oc1ccccc1)C(=O)Nc1nc(-c2ccccn2)cs1` (centres undefined), the compound was called inactive. Regarding `O=C(Nc1nc(-c2ccccn2)cs1)c1ccccc1-n1cnnn1`, the outcome was inactive. Next, `COc1ccc(C(=O)/C=C/Nc2ccccn2)cc1`: “inactive”; `Cc1cccc(NC(=O)c2ccc([N+](=O)[O-])o2)c1C`: “inactive”; `Cc1nc2ccc(NC(=O)c3ccco3)cc2nc1C`: “inactive”. For `Cc1cc(C(=O)Nc2cccc(C(=O)O)c2)oc1C` the value was “inactive”; for `O=C(Nc1ccc2nn(-c3ccccc3)nc2c1)c1ccco1`, “inactive”.

In the case of `COc1ccc(C(=O)Nc2ccc3c(c2)OCCO3)cc1Br`, the call was inactive. Next, `CC(C)[C@H](NC(=O)OC(C)(C)C)c1nnc(S(=O)(=O)Cc2c(F)cccc2Cl)o1`: “inactive”. Next, `CCOc1ccc(C(=O)N2CCc3ccccc32)cc1`: “inactive”; `N#C/C(=C\c1cccs1)C(=O)NCC1CCCO1` (centres undefined): “inactive”.

Source of the values: PubChem BioAssay AID493191 (Broad Institute, 2011).
